ELG1 genotoxic = induces genotoxicity in HEK293T cells with luciferase-tagged ELG1; HEK293T ELG1-luciferase reporter, luminescence, 16 h; Potency, µM (doses to about 46 µM), usual class: activators; 330,000 compounds, 1.3% hits; AID 504466; note: nearly all actives have a fitted effect of over 60% in size
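HEK293T cells expressing luciferase-tagged ELG1 were treated with compound or DMSO for 16 hr at 37°C. Luciferase activity was then read after 30 min with ONE-Glo at room temperature; rising signal flags genetic stress.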
FLuc modulator = counter-screen for miR-21 project: firefly luciferase inhibitors or activators. AID 588342. Potency, µM (doses to about 57.5 µM), actives largely listed as inhibitors. purified FLuc, Km substrates, luminescence inhibition. 360,000 compounds, 6.9% hits; note: nearly all actives have a fitted effect of over 55% in size
Target sequence (P08659 whole entry, looked up): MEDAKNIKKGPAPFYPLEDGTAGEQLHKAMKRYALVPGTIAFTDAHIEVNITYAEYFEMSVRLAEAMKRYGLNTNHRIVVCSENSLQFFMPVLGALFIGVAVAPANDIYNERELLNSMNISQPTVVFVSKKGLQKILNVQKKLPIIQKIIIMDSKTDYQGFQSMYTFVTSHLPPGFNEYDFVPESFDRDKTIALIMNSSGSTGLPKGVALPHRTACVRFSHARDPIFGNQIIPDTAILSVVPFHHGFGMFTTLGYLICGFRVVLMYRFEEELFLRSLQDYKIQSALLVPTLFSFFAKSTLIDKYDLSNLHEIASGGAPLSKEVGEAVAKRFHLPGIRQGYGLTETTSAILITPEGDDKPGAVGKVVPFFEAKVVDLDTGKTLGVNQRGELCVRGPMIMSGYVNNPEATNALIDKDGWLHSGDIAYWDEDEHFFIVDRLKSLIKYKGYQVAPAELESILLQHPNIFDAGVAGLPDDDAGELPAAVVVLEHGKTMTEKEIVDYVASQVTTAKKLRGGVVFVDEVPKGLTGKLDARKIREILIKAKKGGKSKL
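Purified P. pyralis luciferase, 10 nM final, with Km-level 10 uM D-luciferin and 10 uM ATP in 50 mM Tris acetate pH 7.5, 10 mM Mg acetate, 0.01% Tween-20, 0.05% BSA; 6-point qHTS titration about 60 µM downward; luminescence read.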
Rab9 prom act = Rab9 promoter activation | 320,000 compounds, 2.8% hits | Potency, µM (series often up to 9.22 µM), hits mostly activators | Huh7 Rab9 promoter-luciferase reporter, luminescence, 24 h; note: nearly all actives have a fitted effect of over 60% in size
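Steps: seed 1500 Huh7 Rab9-luc cells per well, rest 2 h at 37 °C; add compound in DMSO; incubate 24 h; add luciferase reagent, 10 min ambient; read luminescence.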
NPC1 prom act = activators of NPC1 promoter. Huh7 NPC1 promoter luciferase reporter, 24 h. Potency, µM (titrated, usually from 9.22 µM), most hits filed as activators. 320,000 compounds, 2.4% hits; note: nearly all actives have a fitted effect of over 60% in size
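In 1536-well qHTS, Huh7 cells harboring an NPC1 promoter–luciferase construct received compound for 24 h; activation was quantified by luminescence following luciferase reagent addition.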
SMN2 splice enh = increases expression of the SMN2 splice variant. HEK293 SMN2-luciferase splicing reporter, luminescence, 30-36 h. Potency, µM (top dose mostly 46.1 µM), hits mostly activators. 210,000 compounds, 2.8% hits; note: nearly all actives have a fitted effect of over 55% in size
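HEK293 cells carry an SMN2 […]–luciferase reporter in which exon 7 inclusion puts luciferase in frame. Cells were plated 10-12 h before compound addition, then incubated 30-36 h at 37C. ONE-Glo luminescence was read; sodium butyrate at 4.5 mM final served as control.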
uPA surface inh = cell surface uPA generation inhibition; Potency, µM (series often up to 38.3 µM), usual class: inhibitors; 330,000 compounds, 0.31% hits; cell surface uPA generation assay, qHTS; AID 540303; active = well fitted inhibition curve with a large enough effect; inconclusive = small, poorly fitted or top-dose-only effect; inactive = no such curve, though single readings can be large or run the other way; tested in mouse RAW 264.7 cells; note: nearly all actives have a fitted effect of over 55% in size
Numbers stand for hits; - = inactive; ? = inconclusive; . = no result given; [ ] = remark or other dose. Sampled rows, rich in hits. Any-hit rate of the full collection: about 7.3%. Unless noted, calls come from the whole dose curve; as a rule, active = well fitted curve in the direction sought with a large enough effect; inconclusive = small, poorly fitted or top-dose-only effect, or another doubt; inactive = no such curve, though single readings can be large; an effect the other way counts as inactive or inconclusive.

SMILES	ELG1 genotoxic	FLuc modulator	Rab9 prom act	NPC1 prom act	SMN2 splice enh	uPA surface inh
COc1cccc(/C=N/NC(=O)c2cc3c(OC)ccc(OC)c3[nH]2)c1O	?	-	-	-	.	6.3µM
Cc1[nH]c2ccccc2c1C(=O)C(C)OC(=O)c1ccccc1NCCO (configuration not stated)	-	?	-	-	.	-
O=C(N/N=C/c1c[nH]c2ccc(Br)cc12)c1ccc2c(c1)OCO2	-	26.9µM	-	-	-	-
CCCN1CCN(CCCNC(=O)C2CCCN(c3nc4ccc(OCC)cc4s3)C2)CC1 (configuration not stated)	-	-	-	-	-	-
CCOc1ccc(N/C=C/C(=O)c2ccc(OC)c(OC)c2)cc1	18.3µM	3.01µM	4.47µM	3.16µM	.	-
c1ccc(-c2ccc(-c3ccccc3)[nH]2)cc1	.	.	.	.	.	-
COc1ccc(C(=O)Nc2ccc(N3CCN(C)CC3)cc2)cc1	?	19µM	?	?	.	-
O=C(O)/C=C\C(=O)Nc1ccc2c(c1)-c1ccccc1C2	.	.	.	.	-[9.22 µM]	.
O=C(O)c1ccc(-c2ncc[nH]2)cc1	-	-	-	-	-	-
CC(C)(C)C(=O)O/N=C(\N)c1ccc(Br)cc1	-	21µM	-	-	.	-
Cc1ccc(OCC(=O)Nc2ccccc2C(=O)OCc2cc(=O)n3c(C)csc3n2)cc1	.	-	.	.	.	.
Nc1c(Cl)cnn(-c2ccccc2)c1=O	.	.	.	.	.	-
CC(=O)c1ccc(NC(=O)c2nc3ccccc3n(C)c2=O)cc1	.	4.8µM	.	.	.	.
CSc1nc(-c2ccc(Cl)cc2)nn1S(=O)(=O)c1ccc(Cl)cc1	?	-	3.5µM	-	11µM	-
COc1ccccc1/C=C/C=N/n1c(-c2ccncc2)n[nH]c1=S	-	12µM	-	-	-	-
CCc1cccc(NC(=O)C2Cc3ccccc3N2C(=O)c2ccccc2)c1 (configuration not stated)	.	-	.	.	.	.
CCOC(=O)c1c(NC(=O)CN2C(=O)NC(C)(c3ccc(Cl)cc3)C2=O)sc(C(=O)NC)c1C (configuration not stated)	-	-	-	-	-	-
Cc1cc([N+](=O)[O-])c2c(c1C)C1C=CCC1C(c1ccccn1)N2 (configuration not stated)	-	?	-	-	-	.
Cc1ccc(NC(=O)Cn2cc(C(=O)c3ccco3)c3ccccc32)cc1C	.	?	.	.	-	.
CC(C)(C)c1ccc(C(=O)NC(CC(=O)O)c2ccc(OC3CCCC3)cc2)cc1 (configuration not stated)	-	19µM	-	-	.	-
CCOc1ccc(CNC(=O)CCS(=O)(=O)c2cc3c4c(c2)CCN4C(=O)CC3)cc1OC	.	-	.	.	.	.
COCCn1c(C)cc(/C=C2/SC(=O)N(CC(=O)N3CCCC3)C2=O)c1C	-	19µM	-	-	.	-
CC(/C=C/c1ccccc1F)=N\NC(=O)c1ccc(Cl)cc1	-	-	-	-	.	-
CN(CC1CCCO1)S(=O)(=O)c1ccc(C(=O)Nc2ccccc2F)cc1 (configuration not stated)	.	.	.	.	.	-
CCOc1cc(CNC(=O)c2cc(-c3ccccc3)n[nH]2)cc(OCC)c1OCC	.	-	.	.	.	.
SMILES	ELG1 genotoxic	FLuc modulator	Rab9 prom act	NPC1 prom act	SMN2 splice enh	uPA surface inh
CN1C(=O)C(O)(CC(=O)c2cccnc2)c2ccccc21 (configuration not stated)	-	-	-	-	-	-
O=C1OC(c2ccccc2)=C/C1=C/N1CCCCC1	?	6.01µM	2.51µM	2.51µM	?	-
Cc1ccc(Nc2nc(N)nc(CSc3ncccn3)n2)cc1	?	12µM	2µM	2.2µM	13µM	-
Cc1cccc(NC(=O)c2cc(-c3ccc(C)s3)nc3ccccc23)n1	-	11µM	-	-	-	-
Cc1cc(O)c(C(=O)/C=C/c2ccc(C(C)C)cc2)c(=O)o1	?	3.4µM	2.8µM	?	.	-
COc1ccc(Nc2nc(NCc3ccco3)nc(N/N=C/c3ccc(O)cc3)n2)cc1	-	15µM	-	-	.	-
O=C(NCCS(=O)(=O)NCc1ccccc1Cl)c1ccc2c(c1)OCO2	-	-	-	-	.	-
Cc1ccc(CNC(=O)c2ccc[nH]2)cc1	-	-	-	-	-	.
COc1ccc(C(=O)Nc2ccc(N3CCCCCC3)cc2)cc1S(=O)(=O)N1CCOCC1	-	?	-	-	.	-
COc1ccc(CCNC(=O)c2nn(-c3ccc(C)cc3)c(=O)c3c2c2ccccc2n3C)cc1OC	.	-	.	.	-	.
CC1CCCN(c2ccc(C(=O)Nc3cccnc3)cc2[N+](=O)[O-])C1 (configuration not stated)	-	?	-	-	-	.
COc1ccc(-c2noc(-c3cccs3)n2)cc1OC	?	2.4µM	1.6µM	1.3µM	.	-
COc1cc(/C=N/Nc2ccc(Cl)c(C(=O)O)c2)ccc1OC(=O)c1ccc(F)cc1	?	?	?	2.8µM	.	-
O=C(CCCCCNc1nc(=S)[nH]c2ccccc12)NCc1ccccc1Cl	-	-	-	-	-	.
Cc1ccc(C(=O)N(C)c2nnc(-c3ccncc3)s2)cc1	-	17µM	?	?	-	-
CCC(CC)c1nnc(NC(=O)C23CC4CC(CC(NC(C)=O)(C4)C2)C3)s1	-	-	-	-	.	-
CN(C)c1ccc(/C=C(\C#N)C(=O)OCC(=O)N(C)C2CCS(=O)(=O)C2)cc1 (configuration not stated)	?	23.9µM	-	-	.	-

Source: PubChem BioAssay (National Center for Advancing Translational Sciences (NCATS))
